Data published in PubChem BioAssay AID629 (Emory University Molecular Libraries Screening Center, 2007).
About 1,400 (1.6%) of roughly 86,000 compounds were called active. Rule as the data show it: active = inhibition above about 50%; inactive = the rest. The sample as a whole holds a higher share of actives than the screen did.

biological target: Estrogen receptor (Homo sapiens) (UniProt P03372); assay: blockers of SRC-1 peptide recruitment to ERα – biochemical, TR-FRET, ERα LBD, estradiol-bound, primary screen (AID 629); details: TR-FRET ER-alpha LBD / SRC-1 peptide, at 25.6 µM, hits give high values;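 also: 0% = receptor plus peptide control and 100% = peptide only without receptor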
Sequence (P03372 whole entry, looked up, the tested form may be a part): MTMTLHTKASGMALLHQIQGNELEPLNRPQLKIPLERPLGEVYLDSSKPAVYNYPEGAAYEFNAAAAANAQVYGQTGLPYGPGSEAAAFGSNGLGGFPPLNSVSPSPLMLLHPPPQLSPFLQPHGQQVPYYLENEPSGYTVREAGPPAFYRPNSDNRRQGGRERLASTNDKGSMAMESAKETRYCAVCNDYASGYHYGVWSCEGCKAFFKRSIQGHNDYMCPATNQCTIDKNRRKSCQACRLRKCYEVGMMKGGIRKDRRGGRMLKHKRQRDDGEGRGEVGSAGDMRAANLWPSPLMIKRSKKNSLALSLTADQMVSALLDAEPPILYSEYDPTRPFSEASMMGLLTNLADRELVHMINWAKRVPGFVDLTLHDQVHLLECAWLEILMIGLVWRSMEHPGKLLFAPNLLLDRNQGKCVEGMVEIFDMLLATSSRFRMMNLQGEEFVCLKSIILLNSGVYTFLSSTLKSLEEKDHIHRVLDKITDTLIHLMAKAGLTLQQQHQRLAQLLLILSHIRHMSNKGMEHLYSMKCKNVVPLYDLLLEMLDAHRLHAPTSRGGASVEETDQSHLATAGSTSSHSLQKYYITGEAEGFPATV

inhibition, inactive:
O=S(=O)(NCC1OCCc2ccccc21)c1ccccc1 (centres undefined) -3.46%
O=C(Nc1ccc2c(c1)OCCO2)c1ccncc1 -22.6%
CC(=O)Nc1cccc(Oc2cc(C#N)c(C#N)cc2N2CCOCC2)c1 8.98%
Cc1nc(-c2ccc(NC(=O)c3cccs3)cc2)cs1 -16.8%
COc1ccc(-n2nnnc2SCC(=O)Nc2ccccc2)cc1 -12.4%
CCN(CC)C(=O)CSc1nc2ccccc2o1 -2.4%
CNc1nc(SC)nc(N(C#N)CC(=O)OC)n1 -12.1%
CCOC(=O)C1=C(CSc2nnnn2C)N(C)C(=O)NC1c1ccccc1 (centres undefined) -4.78%
COc1ccccc1NC(=O)/C=C/C(N)=O 13%
Cc1ccc(-n2c(SCC(=O)Nc3ccc4c(c3)OCO4)nnc2-c2ccoc2C)cc1 -0.65%
CCN1C(=O)/C(=C2/Sc3ccc(OC)cc3N2C)SC1=Nc1ccc(C)cc1 18.8%
C=CCn1c(CC(=O)Nc2cccc(OC)c2)nnc1SCC(=O)NC1CCCCC1 -5.03%
COCCCn1c(SCC(=O)Nc2ccccc2)nnc1-c1ccncc1 -1.59%
CCOc1ccc(S(=O)(=O)NCCSc2ccccc2)cc1 0.2%
O=C(COC(=O)C12CC3CC(CC(C3)C1)C2)NCc1ccco1 21%
NC1=NC(=O)C2(COC(c3ccccc3Cl)OC2)S1 (centres undefined) -0.98%
Cc1ccc(OC(=O)c2ccccc2C(=O)OCC(F)(F)C(F)F)cc1 -6.39%
Cc1cc(C(=O)OC(C)C(=O)Nc2cccc(S(=O)(=O)N3CCOCC3)c2)c(C)o1 (centres undefined) 0.74%
COc1cccc(NC(=O)CN2CCN(c3nc(-c4cccc(OC)c4)cs3)CC2)c1 -8.12%

inhibition, active:
C=C(C)CNC(=S)/N=c1\scc(C)n1CC 64.7% [fluorescence artefact?]
Cc1ccc(OCC(=O)Nc2ccc(-c3nnc(-c4ccco4)o3)cc2)cc1 63.7% [fluorescence artefact?]
Cc1ccc(NC(=S)NC(NC(=O)Cc2cccc3ccccc23)C(Cl)(Cl)Cl)cc1 (centres undefined) 57% [fluorescence artefact?]
O=C(CN1CCN(S(=O)(=O)c2ccc(F)cc2)CC1)Nc1ccccc1F 64.5% [fluorescence artefact?]
COc1ccc(-n2c(SCC(=O)Nc3sc4c(c3C#N)CCCC4)nnc2-c2ccc(O)cc2)cc1 78.5% [fluorescence artefact?]
